Test results reported in PubChem BioAssay (NCI).
The panel holds about 83,000 compounds, 20% with a hit somewhere; the sample as a whole holds those more often.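 96-well plates, one dose, 48 hours. Percent growth reported; active if below 10.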 The source made the active and inactive calls.

Test system: MDA-MB-468 breast
Assay: NCI-60 one-dose screen, 48 h (100 = growth as untreated, 0 = no growth, -100 = all killed)
Settings: 10 µM unless noted

| Structure (SMILES) | growth |
| --- | --- |
| COc1ccc(-c2ncnc3c2ncn3CC#CCCl)cc1 | 20.8% (inactive) |
| Cc1cc(NCCCCNc2ccnc3cc(Cl)ccc23)nc(Nc2ccc(C(=O)N3CCCC3)cc2)n1 | -26.6% (active) |
| COC1CC(O)C2=C(CC3C(/C(C)=C\CC=C(C)C)CCC3(C)O2)C1=O (stereo unspecified) | 109% (inactive) |
| O=C(Nc1ccccc1)c1cc2ccccc2s1 | 89.1% (inactive) |
| Cc1ccc(C)c(-c2csc(Nc3ccc(C)c(C)c3)n2)c1 | 14.5% (inactive) |
| Brc1ccccc1/C=N/Nc1nc(N/N=C/c2ccccc2Br)nc(N2CCOCC2)n1 | 90.3% (inactive) |
| COc1cc(CCCO)c(OC)c(OC)c1OC | 104% (inactive) |
| CC1C(C)N(C(=O)CCl)c2ccccc2N1C(=O)CCl (stereo unspecified) | -69% (active) |
| NC1=C(/C(N)=N/O)C(c2ccccc2)c2ccc3ccccc3c2O1 (stereo unspecified) | -1.49% (active) |
| CC(C)(C)c1cc(-c2nc3ccc(N4CCN(S(C)(=O)=O)CC4)cc3[nH]2)cc(C(C)(C)C)c1O | 96.1% (inactive) |
| Clc1ccc(-c2nnc(-c3ccco3)o2)cc1 | 100% (inactive) |
| CC1(C)N=C(N)N=C(N)N1c1ccc(S(=O)(=O)Nc2nccs2)cc1 | 103% (inactive) |
| O=C(c1ccc(Cl)cc1)C1C(c2ccccc2)C1[N+](=O)[O-] (stereo unspecified) | 111% (inactive) |
| Cc1ccc2c(c1)Sc1c(ccc3ccccc13)N2 | 86.6% (inactive) |
| CC(=Nc1ccccc1)C1=C(O)C(Cc2ccc(O)cc2)NC1=O (stereo unspecified) | 17.6% (inactive) |
| CCc1ccc(Oc2c(-c3ccc(OCCc4cccc(C(F)(F)F)c4)cc3O)n[nH]c2C(F)(F)F)cc1 | 22.5% (inactive) |
